Assay [1] can be described thus: Nuclear factor erythroid 2-related factor 2/antioxidant responsive element (Nrf2/ARE) small molecule agonists: qHTS cell viability counter screen in human keratinocytes (AID 1919968; active means well fitted curve in the direction sought with a large enough effect in the repeat runs; an effect the other way counts as inactive or inconclusive; further: nearly all actives have a fitted effect of over 55% in size). A digest of the protocol: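 KeratinoSens HaCaT cells, 1,500/well, preincubated 5 h, then exposed to compounds in DMSO for 23 h at 37 C/5% CO2. Viability read as CellTiter-Fluor fluorescence after 1 h, in the same wells as the ARE-luciferase read.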

Assay [2] in a line: Nuclear factor erythroid 2-related factor 2/antioxidant responsive element (Nrf2/ARE) small molecule agonists: luciferase reporter gene qHTS assay in human keratinocytes (AID 1919969). Further: nearly all actives have a fitted effect of over 35% in size. Further: potency means the concentration at half of the fitted maximal effect.
Assay [3] deals with Gonadotropin-releasing hormone receptor (Homo sapiens) (UniProt P30968). Description: Human gonadotropin-releasing hormone receptor (GnRHR) small molecule agonists, calcium flux assay in GnRHR-HEK293 cells (AID 1920063). Further: nearly all actives have a fitted effect of over 35% in size. A digest of the protocol:
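HEK293 cells stably expressing human GnRHR were dye-loaded for 1 h at 37 C. Compound was added in agonist mode and fluorescence (Ex/Em 480/540) recorded kinetically for 3 min. Fifteen concentrations, triplicates.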

Assay [4] addresses KiSS-1 receptor (Homo sapiens) (UniProt Q969F8). Description: Human kisspeptin (KISS1R) small molecule agonists, calcium flux assay in KISS1R-HEK293 cells (AID 1920064; active means well fitted curve in the direction sought with a large enough effect in the repeat runs; an effect the other way counts as inactive or inconclusive). Put shortly:
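HEK293 cells stably expressing human KISS1R were loaded with calcium dye for 1 h at 37 C, then given compound; fluorescence (Ex/Em 480/540) was read kinetically for 3 min. Fifteen concentrations, triplicate.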
(In general: Calcium assays in cells follow changes in intracellular calcium, usually with a dye or a luminescent sensor.)

A short description of assay [5]: G protein-coupled receptor (GPCR) small molecule agonists, calcium flux assay: HEK293 wild type cell line counter screen (AID 1920065). A digest of the protocol: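 Wild-type HEK293 cells plated 18 h, loaded with calcium dye 1 h at 37 C, then compounds added in agonist mode (ATP as positive control). Kinetic fluorescence Ex/Em 480/540 recorded 3 min at 1 sec intervals; 15 concentrations, triplicate.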

Assay [6] can be described thus: p53 small molecule agonists, cell-based qHTS assay with human liver microsomes (AID 1963577). A digest of the protocol: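 In this qHTS, p53 response-element beta-lactamase cells receive test compound together with a microsome/NADPH activating system (0.5 mg/mL final each) and are incubated 16 h at 37 C before LiveBLAzer fluorescence detection.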
(Quantitative high-throughput screening tests each substance at several concentrations.)

Assay [7] in a line: p53 small molecule agonists, cell-based qHTS assay with rat liver microsomes (AID 1963578). A digest of the protocol:
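Agonist mode in p53RE-bla reporter cells, with compounds co-incubated 16 h at 37 C alongside 0.5 mg/mL rat liver microsomes and 0.5 mg/mL NADPH (final), followed by a 2 h LiveBLAzer detection step.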

Assay [8] can be described thus: p53 small molecule agonists, cell-based qHTS assay with human liver microsomes: qHTS cell viability counter screen (AID 1963579). Further: nearly all actives have a fitted effect of over 45% in size. A digest of the protocol: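 Metabolically activated exposure: compounds, human liver microsomes and NADPH (0.5 mg/mL final apiece) were added to p53RE-bla cells seeded 5 h earlier, left 16 h at 37 C, and then assessed for viability by CellTiter-Glo luminescence.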

The nature of assay [9]: p53 small molecule agonists, cell-based qHTS assay with rat liver microsomes: qHTS cell viability counter screen (AID 1963580). Further: nearly all actives have a fitted effect of over 45% in size. A digest of the protocol:
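HCT-116 p53RE-bla, 4,000 cells/well, 5 h pre-incubation; cpd + rat liver microsomes 0.5 mg/mL + NADPH 0.5 mg/mL (final); 16 h, 37 C; CellTiter-Glo, 30 min RT; luminescence.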

Assay [10] is described as follows: p53 small molecule agonists, cell-based qHTS assay: qHTS cell viability counter screen (AID 1963581). Further: nearly all actives have a fitted effect of over 45% in size. A digest of the protocol: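 p53RE-bla HCT-116 cells, compounds added 5 h after plating and incubated 16 h at 37 C. Cytotoxicity measured in the same wells as intracellular ATP by CellTiter-Glo luminescence after 30 min at room temperature.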
A short description of assay [11]: p53 small molecule agonists, cell-based qHTS assay (AID 1963582; active means well fitted activation curve with a large enough effect in the signal ratio in the repeat runs, not every such curve was filed as active; the % refers to the signal ratio). A digest of the protocol: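 p53RE-bla reporter cells, compounds added in DMSO after 5 h plating, incubated 16 h at 37 C. Beta-lactamase read via 2 h room-temperature LiveBLAzer B/G FRET substrate, fluorescence intensity.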
Assay [12] has as its target 5-hydroxytryptamine receptor 2A (Homo sapiens) (UniProt P28223). Description: 5-hydroxytryptamine receptor 2A (HTR2A) small molecule antagonists, cell-based qHTS assay (AID 1963586). Further: nearly all actives have a fitted effect of over 45% in size. Put shortly: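 Antagonist-mode intracellular calcium assay: DOI (4 nM) added after 5 min compound pre-incubation at room temperature to dye-loaded HTR2A-CHO cells. Fluorescence followed for 3 min, sampled every second.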

The target is the same in assay [13]. Description: 5-hydroxytryptamine receptor 2A (HTR2A) small molecule agonists, cell-based qHTS assay (AID 1963587). Further: nearly all actives have a fitted effect of over 30% in size. Put shortly: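 Kinetic calcium-flux fluorescence (2 min, 1 sec intervals) after compound addition in agonist mode. HTR2A-CHO cells were cultured 18 h, then dye-loaded 1 h at 37 C.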
The target of assay [14] is Muscarinic acetylcholine receptor M1 (Homo sapiens) (UniProt P11229). Description: Cholinergic receptor muscarinic 1 (CHRM1) small molecule antagonists, cell-based qHTS assay (AID 1963588). Further: nearly all actives have a fitted effect of over 40% in size. A digest of the protocol:
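CHRM1-CHO calcium-flux assay, antagonist mode. Cells were seeded 18 h, dye-loaded 1 h at 37 C and given compound for 5 min at RT, then acetylcholine was added at 50nM. FDSS fluorescence was read 3 min; 15 concentrations, three runs.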

Assay [15] shares this target. Description: Cholinergic receptor muscarinic 1 (CHRM1) small molecule agonists, cell-based qHTS assay (AID 1963589). Further: nearly all actives have a fitted effect of over 35% in size. A digest of the protocol: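 CHO cells stably expressing human CHRM1 were loaded with calcium dye for 1 h at 37 C, then compound was added in agonist mode. Intracellular calcium fluorescence was followed kinetically at 1 s intervals. Fifteen concentrations were tested in three independent runs.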

Assay [16] is described as follows: cAMP Responsive Elements (CRE) small molecule agonists, cell-based qHTS assay (AID 1963590). Put shortly: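 CRE-bla HEK 293T cells, 2,000/well in DMEM with 10% dialyzed FBS and 25 mM HEPES, pre-incubated 18 h at 37 C, then exposed to compound 3 h at 37 C. Beta-lactamase reporter read with LiveBLAzer B/G FRET substrate after 2 h at room temperature.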
The nature of assay [17]: cAMP Responsive Elements (CRE) small molecule antagonists, cell-based qHTS assay (AID 1963591; active means well fitted inhibition curve with a large enough effect in the signal ratio in the repeat runs, not every such curve was filed as active; the % refers to the signal ratio). Put shortly: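 CRE-bla HEK293T cells plated 18 h, then given compound plus NKH477 at 0.25 uM final for 3 h at 37C. Beta-lactamase reporter read with LiveBLAzer B/G FRET substrate after 2 h at room temperature.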
Assay [18] concerns the target Beta-2 adrenergic receptor (Homo sapiens) (UniProt P07550). Description: Adrenergic beta2 receptor (ADRB2) small molecule antagonists, cell-based qHTS assay (AID 1963592). Further: series mostly up to about 92 µM; nearly all actives have a fitted effect of over 50% in size. Put shortly:
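Cells (CHO, stable ADRB2 overexpression) incubated 18-20hr at 37C; compounds added from DMSO; agonist mix (1nM isoproterenol, 100uM IBMX, 25uM Ro-20-1724) added; 0.5hr RT; d2-cAMP and anti-cAMP-cryptate added; 1hr RT; 665/615 nm read.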

Assay [19] has the same target. Description: Adrenergic beta2 receptor (ADRB2) small molecule agonists, cell-based qHTS assay (AID 1963593).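 Further: CHO cells stably overexpressing human ADRB2.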 A digest of the protocol:
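CHO cells stably over-expressing ADRB2 were plated overnight at 37C, then dosed with compounds plus a stimulation mix containing 100uM IBMX and 25uM Ro-20-1724 for 0.5hr at room temperature. cAMP was measured by HTRF competition, 1hr.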

The target of assay [20] is D(2) dopamine receptor (Homo sapiens) (UniProt P14416). Description: Dopamine D2 receptor (DRD2) small molecule agonists, cell-based qHTS assay (AID 1963594). Further: nearly all actives have a fitted effect of over 35% in size. A digest of the protocol: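 cAMP accumulation in DRD2-HEK293 cells measured by HTRF after 1 h detection; compounds added 10 min before NKH477 (200nM […]) forskolin-analogue stimulation, 30 min at room temperature, with Ro20-1724 present at 0.1 mM final.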

This note sets out measurements from PubChem BioAssay (Tox21).

A number with no mark means an inactive call. Results filed as inconclusive are left out. Calls of active or inactive are those of the source. Unless noted, the call rests on the fitted dose curve.

Gonadotropin-releasing hormone receptor (Homo sapiens), sequence (P30968 whole entry, looked up): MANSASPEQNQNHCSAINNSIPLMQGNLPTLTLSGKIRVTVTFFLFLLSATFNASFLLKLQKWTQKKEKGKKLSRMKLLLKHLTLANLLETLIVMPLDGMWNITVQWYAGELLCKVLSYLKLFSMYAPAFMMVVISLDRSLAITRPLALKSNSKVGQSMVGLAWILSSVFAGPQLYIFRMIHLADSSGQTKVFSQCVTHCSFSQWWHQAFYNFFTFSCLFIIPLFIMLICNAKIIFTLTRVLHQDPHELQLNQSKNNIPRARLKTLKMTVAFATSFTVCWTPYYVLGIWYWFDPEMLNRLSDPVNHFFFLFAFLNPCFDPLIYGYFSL
5-hydroxytryptamine receptor 2A (Homo sapiens), sequence (P28223 whole entry, looked up): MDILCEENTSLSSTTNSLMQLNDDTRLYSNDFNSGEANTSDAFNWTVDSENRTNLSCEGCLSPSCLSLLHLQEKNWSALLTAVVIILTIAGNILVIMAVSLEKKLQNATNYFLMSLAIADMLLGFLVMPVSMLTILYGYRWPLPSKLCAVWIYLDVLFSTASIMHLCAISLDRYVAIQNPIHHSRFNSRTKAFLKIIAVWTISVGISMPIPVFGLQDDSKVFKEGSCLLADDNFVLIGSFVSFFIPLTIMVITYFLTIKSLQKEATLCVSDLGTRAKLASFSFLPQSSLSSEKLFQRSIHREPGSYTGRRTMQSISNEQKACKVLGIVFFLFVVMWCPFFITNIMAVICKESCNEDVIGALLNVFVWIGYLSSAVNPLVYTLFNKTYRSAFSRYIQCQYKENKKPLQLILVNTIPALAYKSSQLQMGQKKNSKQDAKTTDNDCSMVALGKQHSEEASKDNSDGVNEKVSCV
D(2) dopamine receptor (Homo sapiens), sequence (P14416 whole entry, looked up): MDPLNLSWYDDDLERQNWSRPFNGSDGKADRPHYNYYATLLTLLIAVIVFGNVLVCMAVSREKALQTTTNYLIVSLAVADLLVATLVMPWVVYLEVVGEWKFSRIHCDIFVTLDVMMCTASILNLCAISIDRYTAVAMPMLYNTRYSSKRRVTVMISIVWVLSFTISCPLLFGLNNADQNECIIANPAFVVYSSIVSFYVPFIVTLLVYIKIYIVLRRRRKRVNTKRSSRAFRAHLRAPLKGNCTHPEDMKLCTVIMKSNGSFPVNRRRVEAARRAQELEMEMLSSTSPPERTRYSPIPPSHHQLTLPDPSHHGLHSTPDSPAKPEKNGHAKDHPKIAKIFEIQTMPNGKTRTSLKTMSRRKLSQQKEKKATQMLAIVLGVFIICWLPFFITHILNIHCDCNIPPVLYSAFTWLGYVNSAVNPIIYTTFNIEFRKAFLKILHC
Beta-2 adrenergic receptor (Homo sapiens), sequence (P07550 whole entry, looked up): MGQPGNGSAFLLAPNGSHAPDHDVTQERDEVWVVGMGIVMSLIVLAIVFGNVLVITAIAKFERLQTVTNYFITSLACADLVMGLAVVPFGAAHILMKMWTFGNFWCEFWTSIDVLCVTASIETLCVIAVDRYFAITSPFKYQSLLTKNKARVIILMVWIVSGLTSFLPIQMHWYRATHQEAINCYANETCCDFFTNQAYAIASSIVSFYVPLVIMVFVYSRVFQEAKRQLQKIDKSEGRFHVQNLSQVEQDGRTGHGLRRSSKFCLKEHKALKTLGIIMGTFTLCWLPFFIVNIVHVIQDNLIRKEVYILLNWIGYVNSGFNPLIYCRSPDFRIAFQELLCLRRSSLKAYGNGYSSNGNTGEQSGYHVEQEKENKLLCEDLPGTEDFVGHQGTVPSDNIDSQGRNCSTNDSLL
KiSS-1 receptor (Homo sapiens), sequence (Q969F8 whole entry, looked up): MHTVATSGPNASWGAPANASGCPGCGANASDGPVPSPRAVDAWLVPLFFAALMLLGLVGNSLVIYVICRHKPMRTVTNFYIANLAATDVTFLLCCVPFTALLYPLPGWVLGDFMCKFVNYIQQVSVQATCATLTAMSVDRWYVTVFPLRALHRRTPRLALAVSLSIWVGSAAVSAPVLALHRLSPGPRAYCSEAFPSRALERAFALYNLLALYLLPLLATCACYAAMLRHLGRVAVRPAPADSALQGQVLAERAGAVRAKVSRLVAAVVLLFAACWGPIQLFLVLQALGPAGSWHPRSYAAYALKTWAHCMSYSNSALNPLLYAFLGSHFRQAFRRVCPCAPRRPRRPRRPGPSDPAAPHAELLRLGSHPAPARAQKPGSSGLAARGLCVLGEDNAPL
Muscarinic acetylcholine receptor M1 (Homo sapiens), sequence (P11229 whole entry, looked up): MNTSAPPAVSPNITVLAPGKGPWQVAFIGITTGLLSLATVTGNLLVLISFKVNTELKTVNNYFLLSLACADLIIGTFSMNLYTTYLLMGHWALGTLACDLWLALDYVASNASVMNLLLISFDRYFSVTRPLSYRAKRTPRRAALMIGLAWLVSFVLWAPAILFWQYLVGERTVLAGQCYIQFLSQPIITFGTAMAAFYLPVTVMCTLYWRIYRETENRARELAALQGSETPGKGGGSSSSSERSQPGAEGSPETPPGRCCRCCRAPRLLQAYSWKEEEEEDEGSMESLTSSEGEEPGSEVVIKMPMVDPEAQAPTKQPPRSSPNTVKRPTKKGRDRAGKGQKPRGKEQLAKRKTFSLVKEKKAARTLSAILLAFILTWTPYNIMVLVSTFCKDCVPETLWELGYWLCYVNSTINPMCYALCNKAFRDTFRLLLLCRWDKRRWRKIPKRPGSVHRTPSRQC

As for `c1ccc2cc3c4ccccc4c4ccccc4c3cc2c1`, the Potency entry in assay [1], in assay [3], in [4], in assay [5], in assay [6] and in [7] was “inactive” throughout. For the same compound, the Potency entry in assay [8], in assay [9], in [10], in [11], in assay [12] and in assay [13] was “inactive” in each case. In addition, the Potency entry in assay [14], in assay [15], in assay [16], in assay [17], in [18] and in assay [19] was “inactive” in each case. Further, in assay [20], the Potency result is “inactive”. In addition, the Potency in assay [2] is 24.4 µM (active).

Turning to `CCN(CC)CCN`, the Potency entry in [1], in assay [2], in assay [3], in assay [4], in assay [5] and in [6] was “inactive” in each case. Also, the Potency entry in assay [7], in assay [8], in assay [9], in assay [10], in assay [11] and in assay [12] was “inactive” each time. Further, the Potency result in [13], in assay [14], in [15], in assay [16], in assay [17] and in assay [18] was “inactive” in each case. Besides, the Potency result in assay [19] and in [20] was “inactive” throughout.

As to `CC(=O)CC(=O)Nc1ccc2[nH]c(=O)[nH]c2c1`, the Potency result in assay [1], in assay [2], in assay [3], in [4], in assay [5] and in [6] was “inactive” throughout. For the same compound, the Potency entry in [7], in assay [8], in assay [9], in assay [10], in [11] and in assay [12] was “inactive” in each case. Further, the Potency entry in [13], in [14], in assay [15], in assay [16], in assay [17] and in [18] was “inactive” throughout. The Potency entry in assay [19] and in assay [20] was “inactive” each time.

As to `O=C1OC[C@H](Cc2cccc(O)c2)[C@H]1Cc1cccc(O)c1`, the Potency result in assay [1], in [2], in assay [3], in assay [4], in [5] and in assay [6] was “inactive” throughout. The Potency result in assay [7], in assay [8], in [9], in [10], in [11] and in [12] was “inactive” in each case. The Potency entry in assay [13], in assay [14], in [15], in assay [16], in assay [17] and in [18] was “inactive” each time. Moreover, the Potency entry in [19] and in assay [20] was “inactive” in each case.

As for `[K+]`, the Potency result in [1], in [2], in assay [3], in assay [4], in assay [5] and in assay [6] was “inactive” in each case. Moreover, the Potency entry in assay [7], in assay [8], in assay [9], in assay [10], in assay [11] and in assay [12] was “inactive” in each case. Also, the Potency result in [13], in [14], in assay [15], in assay [16], in assay [17] and in assay [18] was “inactive” in each case. Besides, the Potency result in assay [19] and in assay [20] was “inactive” each time.

Turning to `CCCO[Si](OCCC)(OCCC)OCCC`, the Potency entry in assay [1], in assay [2], in assay [3], in assay [4], in assay [5] and in [6] was “inactive” throughout. For the same compound, the Potency result in [7], in assay [8], in [9], in assay [10], in assay [11] and in [12] was “inactive” throughout. Also, the Potency entry in [13], in assay [14], in assay [15], in [16], in [17] and in [18] was “inactive” in each case. For the same compound, the Potency result in [19] and in [20] was “inactive” each time.

For the compound `CCOC(=O)NCCC[Si](OCC)(OCC)OCC`, the Potency result in assay [1], in [2], in assay [3], in assay [4], in [5] and in assay [6] was “inactive” throughout. Besides, the Potency result in assay [7], in assay [8], in assay [9], in [10], in assay [11] and in assay [12] was “inactive” throughout. Also, the Potency entry in assay [13], in assay [14], in [15], in assay [16], in [17] and in assay [18] was “inactive” in each case. For the same compound, the Potency result in [19] and in [20] was “inactive” each time.
